# Compound activity deposited in PubChem by National Center for Advancing Translational Sciences (NCATS).
# Most compounds without a hit are left out; they make up all but 12% or so of the library.
# JMJD2A Tudor inh – qHTS Assay for Inhibitors of JMJD2A-Tudor Domain | Lysine-specific demethylase 4A (Homo sapiens), O75164 | AlphaScreen JMJD2A-Tudor / H3K4me3 peptide binding | Potency, µM (series often up to 114 µM), most hits filed as inhibitors | actives 4.4% (n = 390,000); note: nearly all actives have a fitted effect of over 50% in size
# G9a inh – qHTS Assay for Inhibitors of Histone Lysine Methyltransferase G9a; Histone-lysine N-methyltransferase EHMT2 (Homo sapiens), Q96KQ7; G9a H3K9 monomethylation, AlphaScreen, 2 h; Potency, µM (highest dose often 102 µM), most hits filed as inhibitors; actives 8.8% (n = 350,000); AID 504332, 2011; note: nearly all actives have a fitted effect of over 75% in size
#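 Methyltransferase reactions run at room temperature for 2 h (20 nM enzyme, 500 nM biotin-H3K9 peptide, 20 uM SAM) after a 15 min compound preincubation; product detected by AlphaScreen beads and anti-H3K9me1 antibody.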
# Sfp inh – qHTS Assay for Inhibitors of Bacillus subtilis Sfp phosphopantetheinyl transferase (PPTase). 4'-phosphopantetheinyl transferase ffp (Bacillus subtilis), Q9F4F7. actives 3.5% (n = 310,000). Potency, µM, hits mostly inhibitors. AID 1490, 2009. Biochemical Sfp PPTase activity, qHTS;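 note: the enzyme is Sfp with the accession as filed and its product quenches rhodamine fluorescence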
#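 Step 1, compound plus 15 nM Sfp-PPTase, 15 min, room temperature. Step 2, add rhodamine-CoA (5 uM) and BHQ-2-YbbR (12.5 uM). Step 3, read 525/598 nm fluorescence at 0 and 30 min.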
# BAZ2B inh – qHTS Assay for Inhibitors of BAZ2B; Bromodomain adjacent to zinc finger domain protein 2B (Homo sapiens), Q9UIF8; AlphaScreen BAZ2B-H3K14Ac peptide displacement; Potency, µM (titrated, usually from 114 µM), usual class: inhibitors; actives 4.4% (n = 360,000); AID 504333, 2011; note: nearly all actives have a fitted effect of over 60% in size
#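 AlphaScreen displacement: compounds (up to 110uM) incubated 30 min at room temperature with a preformed 50 nM BAZ2B/50 nM biotinylated H3K14Ac peptide complex in PBS pH 7.4 with Tween-20. Donor and acceptor beads at 10 ug/mL final added, 20 min light-protected before reading.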
# TDP1 inh – qHTS Assay for Inhibitors of Tyrosyl-DNA Phosphodiesterase (TDP1) | actives 0.28% (n = 350,000) | AID 485290, 2010 | Tyrosyl-DNA phosphodiesterase 1 (Homo sapiens), Q9NUW8 | recombinant TDP1, AlphaScreen DNA substrate cleavage | Potency, µM (top dose mostly 130 µM), usual class: inhibitors; note: nearly all actives have a fitted effect of over 40% in size
#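 Signal: AlphaScreen proximity between streptavidin donor and anti-FITC acceptor beads on intact substrate. Reaction: Tdp1 1 nM, substrate 15 nM final, 5 min RT after 15 min compound preincubation.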
# HP1b chromo inh – HTS for Inhibitors of HP1-beta Chromodomain Interactions with Methylated Histone Tails; AlphaScreen HP1-beta / biotin-H3K9me3 peptide binding; actives 0.56% (n = 390,000); Potency, µM (titrated, usually from 114 µM), actives largely listed as inhibitors; note: nearly all actives have a fitted effect of over 70% in size
#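 HP1-beta protein (50 nM final) preincubated 30 min at room temperature with biotinylated H3(1-18)K9me3 peptide (50 nM) in PBS pH 7.4, 0.01% Tween-20, then compound added for 30 min. AlphaScreen streptavidin donor/nickel chelate acceptor beads (10 ug/mL final), 30 min dark, luminescence read.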
# Numbers stand for hits; . = inactive; ? = inconclusive; / = no result given; [ ] = another dose, or the depositor's remark. Calls come from the whole dose curve; as a rule, active = well fitted curve in the direction sought with a large enough effect; inconclusive = small, poorly fitted or top-dose-only effect, or another doubt; inactive = no such curve, though single readings can be large; an effect the other way counts as inactive or inconclusive.
SMILES,JMJD2A Tudor inh,G9a inh,Sfp inh,BAZ2B inh,TDP1 inh,HP1b chromo inh
O=C(Nc1nnc(Cc2ccccc2)s1)C1CCN(C(=O)c2ccco2)CC1,.,10µM,50µM,.,.,?
CCOc1ccc(NCc2ccccc2OCc2cccc(F)c2)cc1,?,10µM,.,?,.,.
Cc1ccc(C)c(NC(=O)CCN2CCN(C)CC2)c1,.,.,.,.,/,.
O=C(O)c1cccc(Nc2cc(Cl)c3nonc3c2[N+](=O)[O-])c1,.,32µM,.,.,.,.
C/C(=N\NC(=S)Nc1ccccc1)C1Cc2ccccc2C(=O)O1 (centres undefined),.,/,22.4µM,?,.,.
Cc1ccn2c(-c3n[nH]c(=S)n3C)c(C)nc2c1,8.9µM,8.9µM,?,.,.,?
Cc1ccc(Cl)cc1N1CCN(S(=O)(=O)c2c(C)[nH]c(=O)[nH]c2=O)CC1,.,.[12.7 µM],.,.,.,.
Oc1c(C=Nc2ccccc2Cl)[nH]c2ccccc12,?,8.9µM,?,.,.,.
Oc1cccc(/C=N/c2c(-c3ccco3)nc3ccccn23)c1,?,50µM,?,56µM,.,?
COCCN(C(=S)Nc1ccc(C)c(C)c1)C(C)c1ccco1 (centres undefined),.,.,.,.,.,.
CCCCN1CN(S(=O)(=O)c2cccs2)c2nc3ccccc3nc21,/,?,?,.,.,/
COc1cc(NS(=O)(=O)c2ccc(C)cc2)c2ncccc2c1,.,.,.,.,.,.
O=[N+]([O-])c1cc2no[n+]([O-])c2cc1N1CCCCC1,44.7µM,/,/,/,/,14.1µM
COC(=O)C1=C(C)N(Cc2ccccc2)C(=O)/C1=C\c1ccco1,?,28.2µM,.,17.8µM,.,?
Cc1ccc2c(cnn2C(=O)CCC(=O)NCc2ccccc2Cl)c1,.,/,.,.,/,.
COc1ccc2nc(NC(=O)Cc3ccc(OC)c(S(=O)(=O)N4CCOCC4)c3)sc2c1,.[11.4 µM],79µM,.,.,.,.
CSc1nsc2nc(=O)c(/C=C3\C(C)=Nc4ccccc43)c(N)n12,.,17.8µM,.,?,.,.
Cc1ccccc1-c1nc(SCC(=O)NCc2ccc(F)cc2)c2c(=O)n(C)c(=O)n(C)c2n1,.,.,/,.,.,.
Cc1cc2ccccn2c1C(=O)c1cc([N+](=O)[O-])cc([N+](=O)[O-])c1,18µM,32µM,.,10µM,.,?
CCOC(=O)c1[nH]c2ccc(OC)cc2c1NC(=O)c1cccc(OC)c1,.,?,.,.,.,.
CC(O)CNc1cnccn1 (centres undefined),.,.,.,.,.,.
O=C(O)CCCCCN1C(=O)C(O)=C(C(=O)/C=C/c2ccccc2)C1c1ccccc1[N+](=O)[O-] (centres undefined),?,.[0.501 µM],?,.,.,.
O=C(O)c1n[nH]c2c1CCCC2,25µM,.[12.7 µM],.,56µM,.,.
CCOC(=O)c1cnn(-c2nc(OCC)cc(OCC)n2)c1C,.,.,.,.,.,.
Nc1ccc(N=Nc2ccccc2)c(N)n1,.,11µM,.,?,.,.
Cc1ccc2occ(C3N[C@H](C(=O)O)CS3)c(=O)c2c1 (some centres undefined),7.9µM,32µM,50µM,?,.,?
COc1ccc(NC(=S)NCC(O)c2ccccc2)c(OC)c1 (centres undefined),.,.,.,.,.,.
Cc1ccc(OCC(=O)Nc2sc3c(c2C(N)=O)CCCC3)c(C(C)(C)C)c1,.,?,/,.,.[12.3 µM],.
O=C(O)c1ccc(NCCC2=CCCCC2)c([N+](=O)[O-])c1,.,?,.,.,.,.
Nc1n[nH]c(C2CC2)c1N=Nc1ccc(Cl)cc1,45µM,50µM,.,?,.,.
